Where a name gives a salt, the structure may show the parent alone. ± gives the standard deviation of the averaged measurements.

This assay concerns E. coli TESEC Alr+ wild-type control. Description: growth (OD600 after 10 h); higher = more growth (less inhibition). The conditions noted are these: compound 0.1 mM; raw OD600 reference: median of DMSO wells 0.49, cell-free background 0.052. The procedure: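 TESEC Mtb Alr E. coli (ΔaraC ΔtolC ΔentC Δalr ΔdadX, arabinose-inducible Mtb Alr) or the Alr+ wild-type control strain, grown in defined M9-fructose medium without D-alanine in 96-well plates with Prestwick library compounds at 0.1 mM and 1% DMSO. Low Alr induction is 0.1 µM arabinose and high induction is 10 mM arabinose.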
`CN(C)CCC(c1ccc(Br)cc1)c1ccccn1` (stereo not given) [Brompheniramine maleate] came in with a growth of 0.45 ± 0.043.

As to `O=C1NCN(c2ccccc2)C12CCN(CCCC(c1ccc(F)cc1)c1ccc(F)cc1)CC2` [Fluspirilen], the growth is 0.055 ± 0.0016.

`Cc1c(N(C)CS(=O)(=O)O)c(=O)n(-c2ccccc2)n1C` [Dipyrone] displayed a growth of 0.473 ± 0.039.

With `C[C@@](Cc1ccc(O)c(O)c1)(NN)C(=O)O` [Carbidopa], the growth is 0.499 ± 0.048.

`CC1CS(=O)(=O)CCN1/N=C/c1ccc([N+](=O)[O-])o1` (stereo not given) [Nifurtimox] displayed a growth of 0.354 ± 0.021.

`CCOC(=O)c1ccc(N)cc1` [Benzocaine] gave a growth of 0.432 ± 0.0086.

As to `Nc1ccn([C@@H]2O[C@H](CO)[C@@H](O)[C@@H]2O)c(=O)n1` [Cytarabine], the growth worked out at 0.552 ± 0.051.

Turning to `CC12CC3CC(C)(C1)CC(N)(C3)C2` [Memantine Hydrochloride], the growth stood at 0.503 ± 0.12.

In the case of `CN(C)CCC[C@@]1(c2ccc(F)cc2)OCc2cc(C#N)ccc21` [Escitalopram oxalate], the growth was 0.435 ± 0.007.

Consider `CNCCCN1c2ccccc2CCc2ccccc21` [Desipramine hydrochloride], for which the growth was 0.578 ± 0.053.

Consider `CCC(=O)O[C@]1(C(=O)CCl)[C@@H](C)C[C@H]2[C@@H]3CCC4=CC(=O)C=C[C@]4(C)[C@@]3(F)[C@@H](O)C[C@@]21C` [Clobetasol propionate], for which the growth came to 0.326 ± 0.017.

With `CC(=O)OCC(=O)[C@@]1(O)CC[C@H]2[C@@H]3CCC4=CC(=O)CC[C@]4(C)[C@H]3[C@@H](O)C[C@@]21C` [Cortisol acetate], the growth worked out at 0.517 ± 0.032.

In the case of `Cc1cccc(C)c1OCC(C)N` (stereo not given) [Mexiletine hydrochloride], the growth was determined as 0.399 ± 0.005.

As to `CC(C)C(=O)Nc1ccc([N+](=O)[O-])c(C(F)(F)F)c1` [Flutamide], the growth amounted to 0.506 ± 0.0074.

For `CC1(C)O[C@@H]2C[C@H]3[C@@H]4C[C@H](F)C5=CC(=O)C=C[C@]5(C)[C@@]4(F)[C@@H](O)C[C@]3(C)[C@]2(C(=O)CO)O1` [Fluocinolone acetonide], the growth came to 0.591 ± 0.015.

For the molecule `Cc1ncc([N+](=O)[O-])n1CC(O)CCl` (stereo not given) [Ornidazole], the growth is 0.43 ± 0.049.

In turn, `CCCCCN(C)CCC(O)(P(=O)(O)O)P(=O)(O)O` [Ibandronate sodium] displayed a growth of 0.462 ± 0.035.

`O=C(CCCN1CCN(c2ccccn2)CC1)c1ccc(F)cc1` [Azaperone] had a growth of 0.395 ± 0.0085.

As for `CC(C)c1c(C(=O)Nc2ccccc2)c(-c2ccccc2)c(-c2ccc(F)cc2)n1CC[C@@H](O)C[C@@H](O)CC(=O)O` [Atorvastatin], the growth stood at 0.217 ± 0.011.

Regarding `C=CC1=C(C(=O)O)N2C(=O)[C@@H](NC(=O)/C(=N\O)c3csc(N)n3)[C@H]2SC1` [Cefdinir], the growth was found to be 0.0483 ± 0.0014.

Turning to `CC1(C)S[C@@H]2[C@H](NC(=O)Cc3ccccc3)C(=O)N2[C@H]1C(=O)O` [Benzylpenicillin sodium], the growth amounted to 0.533 ± 0.11.

`CC(=O)Nc1ccc(OCC(O)CNC(C)C)cc1` (stereo not given) [Practolol] displayed a growth of 0.643 ± 0.039.

`COc1ccc(C(=O)c2ccccc2)c(O)c1` [Oxybenzone] displayed a growth of 0.27 ± 0.011.

`Nc1nc(=O)c2nc(CNc3ccc(C(=O)N[C@@H](CCC(=O)O)C(=O)O)cc3)cnc2[nH]1` [Folic acid] had a growth of 0.446 ± 0.02.

In turn, `C[C@H](CS)C(=O)N1CCC[C@H]1C(=O)O` [Captopril] registered a growth of 0.475 ± 0.059.

`COc1ccccc1N1CCN(CCCCNC(=O)c2ccc3ccccc3c2)CC1` displayed a growth of 0.374 ± 0.0092.

For the molecule `Cc1onc(-c2ccccc2Cl)c1C(=O)N[C@@H]1C(=O)N2[C@@H]1SC(C)(C)[C@@H]2C(=O)O` [Cloxacillin sodium salt], the growth is 0.514 ± 0.11.

`CC1=C(CC(=O)O)c2cc(F)ccc2/C1=C\c1ccc([S+](C)[O-])cc1` (stereo not given) [Sulindac] yielded a growth of 0.364 ± 0.036.

With `NS(=O)(=O)Cc1noc2ccccc12` [Zonisamide], the growth is 0.453 ± 0.018.

For `CC(NCCC(c1ccccc1)c1ccccc1)c1ccccc1` (stereo not given) [Fendiline hydrochloride], the growth turned out to be 0.0558 ± 0.011.

`CCc1oc2ccccc2c1C(=O)c1cc(Br)c(O)c(Br)c1` [Benzbromarone] gave a growth of 0.05037 ± 5.8e-05.

`O=C(CCCCCCC(=O)Nc1ccccc1)NO` [Vorinostat] showed a growth of 0.495 ± 0.099.

On to `Cc1ccsc1/C=C/C1=NCCCN1C` [Morantel tartrate], for which the growth came out at 0.513 ± 0.029.

For `CCC1=C(C)CN(C(=O)NCCc2ccc(S(=O)(=O)NC(=O)N[C@H]3CC[C@H](C)CC3)cc2)C1=O` [Glimepiride], the growth was found to be 0.434 ± 0.034.

In turn, `Cc1ncc([N+](=O)[O-])n1CC(C)O` (stereo not given) [Secnidazole] displayed a growth of 0.4475 ± 0.003.

Molecule `CCN1CCCC1CNC(=O)c1cc(S(N)(=O)=O)ccc1OC` (stereo not given) [Sulpiride] came in with a growth of 0.525 ± 0.011.

The molecule `O=C1OC(CN2CCOCC2)CN1/N=C/c1ccc([N+](=O)[O-])o1` (stereo not given) [Furaltadone hydrochloride] registered a growth of 0.05647 ± 0.00045.

In turn, `c1ccc(-c2ccc(C(c3ccccc3)n3ccnc3)cc2)cc1` (stereo not given) [Bifonazole] yielded a growth of 0.0548 ± 0.0039.

As to `CCCCOc1ccc(CC(=O)NO)cc1` [Bufexamac], the growth was 0.437 ± 0.031.

`CCCCc1ccc2[nH]c(NC(=O)OC)nc2c1` [Parbendazole] came in with a growth of 0.496 ± 0.038.

These data come from the supplement of paper PMC9262897, “Low-cost anti-mycobacterial drug discovery using engineered E. coli” (Nature Communications, 2022).
